From ChEMBL document CHEMBL1961873, “Compounds: GSK PKIS; Assays: Nanosyn kinase panel” (2012) come the findings set out here.

As a reminder, the inhibition is the change of the read-out against control, counted positive when it falls.

Each structure is given as a SMILES string.

The target in assay [1] is Tyrosine-protein kinase CSK (Homo sapiens) (UniProt P41240). Conditions: at 1 µM.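 Further: each value is an averaged inhibition reading.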
Assay [2] addresses T1, Discoidin domain-containing receptor 2 (Homo sapiens) (UniProt Q16832).
T1 sequence (whole entry): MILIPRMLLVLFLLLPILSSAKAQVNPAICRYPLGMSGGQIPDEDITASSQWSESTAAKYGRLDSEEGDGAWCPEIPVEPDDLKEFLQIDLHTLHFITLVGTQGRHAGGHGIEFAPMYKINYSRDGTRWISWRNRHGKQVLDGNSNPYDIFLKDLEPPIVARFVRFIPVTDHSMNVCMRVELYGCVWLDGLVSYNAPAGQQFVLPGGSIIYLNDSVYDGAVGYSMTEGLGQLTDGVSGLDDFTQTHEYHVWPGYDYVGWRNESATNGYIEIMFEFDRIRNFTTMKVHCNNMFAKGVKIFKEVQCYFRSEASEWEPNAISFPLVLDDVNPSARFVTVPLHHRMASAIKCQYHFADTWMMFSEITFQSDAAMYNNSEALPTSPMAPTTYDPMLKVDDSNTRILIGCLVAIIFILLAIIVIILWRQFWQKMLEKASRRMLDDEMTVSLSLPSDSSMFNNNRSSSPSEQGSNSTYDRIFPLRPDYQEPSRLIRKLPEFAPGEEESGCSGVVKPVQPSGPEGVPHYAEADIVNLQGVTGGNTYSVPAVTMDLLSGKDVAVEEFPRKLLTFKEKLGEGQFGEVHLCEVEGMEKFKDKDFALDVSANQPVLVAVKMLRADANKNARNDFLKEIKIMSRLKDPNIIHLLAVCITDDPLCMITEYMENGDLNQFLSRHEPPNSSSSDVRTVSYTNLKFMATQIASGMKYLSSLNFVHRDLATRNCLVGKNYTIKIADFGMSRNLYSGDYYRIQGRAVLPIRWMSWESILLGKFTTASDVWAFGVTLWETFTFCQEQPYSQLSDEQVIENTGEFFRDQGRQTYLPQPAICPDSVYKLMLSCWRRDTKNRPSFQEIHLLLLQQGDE
Conditions: at 0.1 µM.

Assay [3] addresses T1, Discoidin domain-containing receptor 2 (Homo sapiens). Conditions: at 1 µM.
Assay [4] deals with Epidermal growth factor receptor (Homo sapiens) (UniProt P00533). Conditions: at 0.1 µM.
Assay [5] has the same target. Conditions: at 1 µM.
For assay [6], the system named is Epidermal growth factor receptor (Homo sapiens), P00533 [L858R]. Conditions: at 0.1 µM.
Assay [7] shares this test system. Conditions: at 1 µM.
The test system of assay [8] is Epidermal growth factor receptor (Homo sapiens), P00533 [L861Q]. Conditions: at 0.1 µM.
Assay [9] shares this test system. Conditions: at 1 µM.
Assay [10] concerns Epidermal growth factor receptor (Homo sapiens), P00533 [T790M]. Conditions: at 0.1 µM.
For assay [11] the test system is unchanged. Conditions: at 1 µM.
Assay [12] concerns Epidermal growth factor receptor (Homo sapiens), P00533 [L858R,T790M]. Conditions: at 0.1 µM.
For assay [13] the test system is unchanged. Conditions: at 1 µM.
In assay [14] the target is Ephrin type-A receptor 2 (Homo sapiens) (UniProt P29317). Conditions: at 0.1 µM.
Assay [15] has the same target. Conditions: at 1 µM.
Assay [16] addresses T2, Ephrin type-A receptor 3 (Homo sapiens) (UniProt P29320).
T2 sequence (whole entry): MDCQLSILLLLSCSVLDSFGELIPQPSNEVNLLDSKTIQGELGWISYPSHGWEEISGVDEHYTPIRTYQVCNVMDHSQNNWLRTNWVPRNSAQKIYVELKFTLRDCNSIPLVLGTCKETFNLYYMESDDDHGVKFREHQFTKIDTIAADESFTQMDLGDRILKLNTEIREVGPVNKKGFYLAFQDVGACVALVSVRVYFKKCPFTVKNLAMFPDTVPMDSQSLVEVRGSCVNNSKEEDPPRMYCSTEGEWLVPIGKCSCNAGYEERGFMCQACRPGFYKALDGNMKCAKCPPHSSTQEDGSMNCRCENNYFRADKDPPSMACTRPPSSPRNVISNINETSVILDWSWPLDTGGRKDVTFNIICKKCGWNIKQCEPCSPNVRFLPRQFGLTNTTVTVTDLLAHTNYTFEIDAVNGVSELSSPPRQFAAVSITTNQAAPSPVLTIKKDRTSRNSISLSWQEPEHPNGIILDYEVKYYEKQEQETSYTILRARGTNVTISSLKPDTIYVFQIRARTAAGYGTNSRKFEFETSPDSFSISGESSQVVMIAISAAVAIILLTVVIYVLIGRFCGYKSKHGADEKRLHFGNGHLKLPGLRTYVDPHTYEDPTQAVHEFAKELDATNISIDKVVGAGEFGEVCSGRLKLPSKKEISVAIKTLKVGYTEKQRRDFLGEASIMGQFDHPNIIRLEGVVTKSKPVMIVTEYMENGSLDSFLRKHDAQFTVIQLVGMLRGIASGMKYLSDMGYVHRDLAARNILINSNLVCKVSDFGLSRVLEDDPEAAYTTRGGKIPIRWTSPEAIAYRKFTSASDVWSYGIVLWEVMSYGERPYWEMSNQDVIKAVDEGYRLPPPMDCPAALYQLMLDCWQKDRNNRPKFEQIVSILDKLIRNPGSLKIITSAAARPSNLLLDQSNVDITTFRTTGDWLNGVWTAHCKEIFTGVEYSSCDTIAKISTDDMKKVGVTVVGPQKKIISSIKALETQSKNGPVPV
Conditions: at 0.1 µM.

The target of assay [17] is T2, Ephrin type-A receptor 3 (Homo sapiens). Conditions: at 1 µM.
Assay [18] deals with Ephrin type-A receptor 4 (Homo sapiens) (UniProt P54764). Conditions: at 0.1 µM.
For assay [19] the target is unchanged. Conditions: at 1 µM.
The target of assay [20] is T3, Ephrin type-B receptor 2 (Homo sapiens) (UniProt P29323).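 Further: reported as mean inhibition of EPHB2, from the GSK PKIS dataset.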
T3 sequence (whole entry): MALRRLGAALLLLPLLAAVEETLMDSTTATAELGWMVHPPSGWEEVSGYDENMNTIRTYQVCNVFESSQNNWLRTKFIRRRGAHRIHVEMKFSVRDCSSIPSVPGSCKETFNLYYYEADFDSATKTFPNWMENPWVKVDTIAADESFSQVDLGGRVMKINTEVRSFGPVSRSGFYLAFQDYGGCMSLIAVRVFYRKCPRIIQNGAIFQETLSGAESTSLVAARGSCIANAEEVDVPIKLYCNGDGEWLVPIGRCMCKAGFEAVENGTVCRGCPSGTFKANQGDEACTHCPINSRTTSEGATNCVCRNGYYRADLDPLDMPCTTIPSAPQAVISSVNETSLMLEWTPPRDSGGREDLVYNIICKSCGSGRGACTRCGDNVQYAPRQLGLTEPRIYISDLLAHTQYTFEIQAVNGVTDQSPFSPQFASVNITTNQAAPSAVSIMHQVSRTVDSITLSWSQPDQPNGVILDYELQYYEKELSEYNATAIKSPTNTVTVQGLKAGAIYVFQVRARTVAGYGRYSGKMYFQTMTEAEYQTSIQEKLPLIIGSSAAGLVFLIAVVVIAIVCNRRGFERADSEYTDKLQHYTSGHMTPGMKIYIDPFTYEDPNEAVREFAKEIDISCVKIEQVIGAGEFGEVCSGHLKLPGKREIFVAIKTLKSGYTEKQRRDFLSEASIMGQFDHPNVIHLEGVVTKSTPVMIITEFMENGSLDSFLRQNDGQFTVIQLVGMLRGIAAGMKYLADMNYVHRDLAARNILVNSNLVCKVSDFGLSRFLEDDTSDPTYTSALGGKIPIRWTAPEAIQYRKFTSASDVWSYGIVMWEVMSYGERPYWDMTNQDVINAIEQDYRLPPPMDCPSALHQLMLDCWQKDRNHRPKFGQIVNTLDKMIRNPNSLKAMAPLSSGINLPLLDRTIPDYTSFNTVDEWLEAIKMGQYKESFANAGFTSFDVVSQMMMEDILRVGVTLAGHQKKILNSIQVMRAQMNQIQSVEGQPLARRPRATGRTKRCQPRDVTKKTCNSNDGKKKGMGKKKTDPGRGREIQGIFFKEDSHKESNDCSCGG
Conditions: at 0.1 µM.

Epidermal growth factor receptor (Homo sapiens), P00533 [T790M], sequence (P00533 whole entry T790M): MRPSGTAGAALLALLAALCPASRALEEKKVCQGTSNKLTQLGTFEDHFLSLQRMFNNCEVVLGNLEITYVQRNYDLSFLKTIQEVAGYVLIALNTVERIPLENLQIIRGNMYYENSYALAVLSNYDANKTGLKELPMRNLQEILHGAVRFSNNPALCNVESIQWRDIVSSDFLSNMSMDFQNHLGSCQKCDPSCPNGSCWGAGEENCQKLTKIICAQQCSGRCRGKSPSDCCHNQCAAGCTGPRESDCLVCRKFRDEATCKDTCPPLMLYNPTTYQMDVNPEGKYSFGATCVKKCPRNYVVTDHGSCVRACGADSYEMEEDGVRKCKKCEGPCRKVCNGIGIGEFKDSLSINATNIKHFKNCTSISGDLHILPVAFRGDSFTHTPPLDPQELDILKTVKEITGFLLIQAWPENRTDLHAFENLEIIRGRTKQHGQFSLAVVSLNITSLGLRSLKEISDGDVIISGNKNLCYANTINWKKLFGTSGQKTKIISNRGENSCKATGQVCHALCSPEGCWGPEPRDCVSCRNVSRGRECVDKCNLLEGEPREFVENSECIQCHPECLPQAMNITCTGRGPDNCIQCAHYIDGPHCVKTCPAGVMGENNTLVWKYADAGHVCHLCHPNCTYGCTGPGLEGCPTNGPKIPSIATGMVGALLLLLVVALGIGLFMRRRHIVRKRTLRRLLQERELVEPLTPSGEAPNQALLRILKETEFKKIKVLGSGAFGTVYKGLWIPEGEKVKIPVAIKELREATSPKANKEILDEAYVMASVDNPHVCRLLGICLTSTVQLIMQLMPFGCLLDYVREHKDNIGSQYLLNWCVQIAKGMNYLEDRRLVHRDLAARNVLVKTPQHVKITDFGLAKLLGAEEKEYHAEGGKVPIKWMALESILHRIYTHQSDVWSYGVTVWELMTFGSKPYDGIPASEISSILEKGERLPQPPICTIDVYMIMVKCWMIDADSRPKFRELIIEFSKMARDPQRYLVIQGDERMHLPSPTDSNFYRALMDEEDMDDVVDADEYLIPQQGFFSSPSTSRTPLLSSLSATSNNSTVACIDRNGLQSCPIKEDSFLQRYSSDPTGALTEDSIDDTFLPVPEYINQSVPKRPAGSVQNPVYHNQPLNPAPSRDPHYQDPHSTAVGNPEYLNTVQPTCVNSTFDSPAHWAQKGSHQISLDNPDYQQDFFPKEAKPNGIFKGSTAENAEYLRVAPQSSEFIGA
Epidermal growth factor receptor (Homo sapiens), P00533 [L858R], sequence (P00533 whole entry L858R): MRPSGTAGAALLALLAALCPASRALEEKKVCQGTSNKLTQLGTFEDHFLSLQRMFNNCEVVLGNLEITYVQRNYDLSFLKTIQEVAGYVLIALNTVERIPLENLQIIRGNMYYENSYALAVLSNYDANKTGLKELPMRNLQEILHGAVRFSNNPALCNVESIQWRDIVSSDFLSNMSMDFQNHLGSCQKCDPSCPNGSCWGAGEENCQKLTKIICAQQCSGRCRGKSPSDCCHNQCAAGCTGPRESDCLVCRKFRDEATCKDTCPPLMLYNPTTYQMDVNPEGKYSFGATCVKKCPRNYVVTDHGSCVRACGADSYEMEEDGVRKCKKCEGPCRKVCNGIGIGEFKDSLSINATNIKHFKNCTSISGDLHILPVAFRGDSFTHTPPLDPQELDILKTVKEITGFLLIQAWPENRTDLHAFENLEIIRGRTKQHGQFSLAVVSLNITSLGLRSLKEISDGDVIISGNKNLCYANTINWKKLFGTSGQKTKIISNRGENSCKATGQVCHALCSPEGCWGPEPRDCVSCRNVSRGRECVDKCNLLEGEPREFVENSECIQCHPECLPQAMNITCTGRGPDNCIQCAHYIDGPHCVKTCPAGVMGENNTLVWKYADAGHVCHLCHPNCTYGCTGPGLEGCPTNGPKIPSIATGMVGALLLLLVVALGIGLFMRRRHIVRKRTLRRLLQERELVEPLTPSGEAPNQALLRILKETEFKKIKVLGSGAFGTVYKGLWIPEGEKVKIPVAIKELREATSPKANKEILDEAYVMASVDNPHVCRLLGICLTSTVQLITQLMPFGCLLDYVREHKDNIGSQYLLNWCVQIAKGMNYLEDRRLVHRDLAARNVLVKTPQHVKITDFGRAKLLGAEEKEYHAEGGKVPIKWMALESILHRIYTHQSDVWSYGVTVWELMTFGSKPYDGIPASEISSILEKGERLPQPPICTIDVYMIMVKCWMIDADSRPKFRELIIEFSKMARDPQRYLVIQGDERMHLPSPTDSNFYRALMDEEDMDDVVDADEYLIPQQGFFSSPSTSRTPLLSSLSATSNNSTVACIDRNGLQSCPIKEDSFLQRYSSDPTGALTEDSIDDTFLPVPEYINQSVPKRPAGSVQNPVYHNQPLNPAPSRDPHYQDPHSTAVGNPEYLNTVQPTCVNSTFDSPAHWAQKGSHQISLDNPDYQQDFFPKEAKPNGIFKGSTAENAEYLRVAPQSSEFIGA
Ephrin type-A receptor 4 (Homo sapiens), sequence (P54764 whole entry): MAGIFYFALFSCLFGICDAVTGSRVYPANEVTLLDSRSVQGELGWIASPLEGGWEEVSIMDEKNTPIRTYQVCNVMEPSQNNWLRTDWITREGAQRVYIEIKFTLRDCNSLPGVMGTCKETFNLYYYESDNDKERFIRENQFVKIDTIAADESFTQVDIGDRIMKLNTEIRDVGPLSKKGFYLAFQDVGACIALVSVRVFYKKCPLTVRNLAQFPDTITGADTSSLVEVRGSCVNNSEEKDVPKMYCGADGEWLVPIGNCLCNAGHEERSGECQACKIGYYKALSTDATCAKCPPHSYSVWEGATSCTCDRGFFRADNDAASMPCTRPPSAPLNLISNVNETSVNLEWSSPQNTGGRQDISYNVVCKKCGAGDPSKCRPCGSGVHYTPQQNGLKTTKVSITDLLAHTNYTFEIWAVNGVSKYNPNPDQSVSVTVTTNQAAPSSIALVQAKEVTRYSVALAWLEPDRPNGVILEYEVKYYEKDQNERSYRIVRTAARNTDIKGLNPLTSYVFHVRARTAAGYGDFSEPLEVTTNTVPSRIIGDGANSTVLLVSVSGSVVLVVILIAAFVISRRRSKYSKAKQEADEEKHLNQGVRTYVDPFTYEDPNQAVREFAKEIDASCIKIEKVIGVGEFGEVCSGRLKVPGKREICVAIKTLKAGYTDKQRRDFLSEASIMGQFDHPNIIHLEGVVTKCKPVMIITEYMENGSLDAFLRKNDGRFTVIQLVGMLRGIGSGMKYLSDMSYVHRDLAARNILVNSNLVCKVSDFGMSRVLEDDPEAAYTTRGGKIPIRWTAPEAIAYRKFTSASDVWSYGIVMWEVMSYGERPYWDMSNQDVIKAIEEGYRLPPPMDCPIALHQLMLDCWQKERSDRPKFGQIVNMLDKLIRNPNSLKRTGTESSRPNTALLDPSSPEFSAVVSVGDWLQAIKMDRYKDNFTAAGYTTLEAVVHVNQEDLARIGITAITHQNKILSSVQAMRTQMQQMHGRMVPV
Ephrin type-A receptor 2 (Homo sapiens), sequence (P29317 whole entry): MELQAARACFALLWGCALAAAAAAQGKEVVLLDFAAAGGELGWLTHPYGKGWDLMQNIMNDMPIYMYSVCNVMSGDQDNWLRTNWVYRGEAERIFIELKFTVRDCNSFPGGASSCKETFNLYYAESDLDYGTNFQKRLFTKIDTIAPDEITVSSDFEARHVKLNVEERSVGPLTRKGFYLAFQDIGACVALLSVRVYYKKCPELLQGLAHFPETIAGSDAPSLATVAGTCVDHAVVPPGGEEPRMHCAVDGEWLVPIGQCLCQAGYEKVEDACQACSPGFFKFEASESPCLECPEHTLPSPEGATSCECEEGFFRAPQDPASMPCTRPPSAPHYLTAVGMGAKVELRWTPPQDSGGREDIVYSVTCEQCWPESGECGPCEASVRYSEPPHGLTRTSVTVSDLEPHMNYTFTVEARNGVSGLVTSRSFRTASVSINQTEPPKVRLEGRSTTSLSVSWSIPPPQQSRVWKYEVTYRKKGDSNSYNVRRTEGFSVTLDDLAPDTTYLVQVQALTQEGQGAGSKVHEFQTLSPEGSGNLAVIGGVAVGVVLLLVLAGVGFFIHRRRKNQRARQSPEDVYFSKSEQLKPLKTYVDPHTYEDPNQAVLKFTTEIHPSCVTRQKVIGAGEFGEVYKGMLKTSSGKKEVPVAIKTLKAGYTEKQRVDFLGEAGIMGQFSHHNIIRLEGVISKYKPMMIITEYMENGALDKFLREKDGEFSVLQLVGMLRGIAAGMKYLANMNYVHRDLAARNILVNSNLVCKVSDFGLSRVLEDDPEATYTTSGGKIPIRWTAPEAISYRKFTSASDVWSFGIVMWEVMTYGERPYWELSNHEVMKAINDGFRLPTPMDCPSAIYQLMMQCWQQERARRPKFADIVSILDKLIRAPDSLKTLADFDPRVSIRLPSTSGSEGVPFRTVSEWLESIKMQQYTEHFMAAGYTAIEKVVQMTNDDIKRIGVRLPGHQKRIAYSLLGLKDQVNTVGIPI
Tyrosine-protein kinase CSK (Homo sapiens), sequence (P41240 2-450 limits assumed): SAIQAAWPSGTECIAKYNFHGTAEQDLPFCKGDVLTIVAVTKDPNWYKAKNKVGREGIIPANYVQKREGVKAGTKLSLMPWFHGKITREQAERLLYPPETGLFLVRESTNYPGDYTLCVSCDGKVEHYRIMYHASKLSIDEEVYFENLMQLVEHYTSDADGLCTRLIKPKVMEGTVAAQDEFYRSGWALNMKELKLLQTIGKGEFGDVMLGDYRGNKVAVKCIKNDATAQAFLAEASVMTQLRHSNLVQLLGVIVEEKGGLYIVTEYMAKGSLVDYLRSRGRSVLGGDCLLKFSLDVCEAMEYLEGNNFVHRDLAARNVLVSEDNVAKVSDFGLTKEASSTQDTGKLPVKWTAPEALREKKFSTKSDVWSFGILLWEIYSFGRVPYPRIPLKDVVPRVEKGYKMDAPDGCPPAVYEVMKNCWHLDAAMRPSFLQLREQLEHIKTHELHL

With `COc1ccc(-c2cc(-c3c[nH]nc3-c3ccccn3)ccn2)cc1`, the inhibition in assay [1] came to 10.3%; in assay [2], 2.09%; in assay [3], 3.66%; in assay [4], 1.65%; in assay [5], 6.06%; in [6] it was 1.51%. The inhibition in [7] turned out to be 8.95%; in [8], 4.61%; in assay [9], 4.33%; in [10], 2.05%; in assay [11], 4.53%; in [12], 2.1%. For the same molecule, the inhibition in [13] stood at 4.71%; in [14], 2.38%; in [15] it was 1.07%; in assay [16], 4.5%; in assay [17] it was 7.51%; in assay [18], 8.66%. For the same molecule, the results for the inhibition in [19] and in assay [20] were 14.1% and 7.99%, respectively.

Regarding `COc1ccc(-c2nn3ncccc3c2-c2ccnc(Nc3ccc4c(c3)OCCO4)n2)cc1`, the inhibition in assay [1] is 2.25%; in assay [2], 17.7%; in assay [3], 79.8%; in assay [4], 0.51%; in assay [5] it was 34.1%; in assay [6], 8.22%. In addition, the inhibition in assay [7] was 57.4%; in assay [8] it was 5.78%; in [9], 34.3%; in assay [10], 0.7%; in [11], 5.19%; in assay [12], 0.11%. For the same molecule, the inhibition in assay [13] was 17.8%; in assay [14] it was -0.24%; in [15] it was 0.86%; in assay [16], -1.04%; in assay [17], 0.38%; in [18], 0.61%. Also, the inhibition turned out to be 13.8% in assay [19] and 1.72% in [20].

On to `CCN1CCC(CC(=O)Nc2n[nH]c3nnc(-c4cccc(F)c4F)cc23)CC1`, for which the inhibition in assay [1] is 4.47%; in assay [2], 1.59%; in assay [3], 1.68%; in assay [4] it was -0.65%; in assay [5], 2.31%; in [6], -0.92%. In addition, the inhibition is 3.4% in assay [7]; 0.65% in [8]; -0.91% in assay [9]; -0.06% in assay [10]; 3.4% in assay [11]; 1.92% in assay [12]. Besides, the inhibition in assay [13] amounted to 1.26%; in [14], 0.75%; in [15] it was 1.02%; in [16] it was 3.31%; in [17], 2.84%; in [18], 5.3%. Moreover, the inhibition was 7.67% in [19] and -4.82% in assay [20].

As to `COc1cccc(-c2c[nH]c3c(N/N=C/c4ccncc4)ncnc23)c1`, the inhibition in assay [1] amounted to 17.3%; in assay [2], 3.82%; in assay [3], 14.8%; in assay [4] it was 7.02%; in assay [5], 41.9%; in [6] it was 30.4%. Moreover, the inhibition is 82.3% in assay [7]; 8.35% in [8]; 45.4% in assay [9]; 1.02% in assay [10]; 2.55% in assay [11]; 2.51% in [12]. The inhibition was 22.9% in assay [13]; 3.62% in [14]; 14.6% in assay [15]; 3.44% in assay [16]; 6.01% in assay [17]; 8.17% in assay [18]. Further, the values for the inhibition in [19] and in assay [20] were 30.5% and 10.3%, respectively.

With `Fc1cccc(COc2ccc(Nc3ncnc4sc(-c5ccco5)cc34)cc2Cl)c1`, the inhibition was 2.56% in assay [1]; 3.86% in assay [2]; 4.41% in assay [3]; 71.9% in [4]; 81.9% in [5]; 15.2% in assay [6]. In addition, the inhibition is 54.8% in assay [7]; 30.2% in assay [8]; 51% in assay [9]; 1.83% in [10]; 3.73% in [11]; 0.58% in assay [12]. In addition, the inhibition in [13] amounted to 3.48%; in assay [14] it was 2.14%; in [15] it was 1.92%; in assay [16], 3.15%; in [17], 4.97%; in assay [18] it was 7.43%. Moreover, the inhibition in assay [19] was found to be 9.74%; in assay [20] it was 9.21%.

For the molecule `CNC(=O)c1cncc(/C=C/c2ccccc2Cl)c1`, the inhibition is 6% in [1]; -0.31% in [2]; 6.62% in [3]; 2.35% in assay [4]; 6.18% in assay [5]; 1.57% in [6]. For the same molecule, the inhibition in assay [7] is 10.9%; in assay [8], 1.06%; in assay [9] it was 7.25%; in assay [10], -0.23%; in [11], 5.34%; in assay [12], 1.14%. Moreover, the inhibition in assay [13] is -0.51%; in assay [14], 3.31%; in assay [15], 2.6%; in [16] it was 1.03%; in assay [17], 1.99%; in assay [18], 3.99%. Further, the inhibition in assay [19] was 15%; in [20], -0.8%.

Regarding `c1ccc(-c2nc3n(c2-c2ccc4c(c2)OCO4)CCC3)nc1`, the inhibition in [1] is 1.76%; in assay [2], 0.99%; in [3] it was 0.78%; in assay [4], 1.53%; in [5] it was 0.21%; in assay [6], 0.88%. Besides, the inhibition was -1.2% in [7]; 0.86% in assay [8]; 1.07% in assay [9]; 0.12% in [10]; 0.6% in [11]; 1.92% in [12]. In addition, the inhibition in assay [13] was 1.45%; in assay [14] it was -2.56%; in [15] it was -2.85%; in assay [16], -0.11%; in assay [17] it was 1.96%; in [18], 4.05%. The inhibition in assay [19] was 2.75%; in [20], 1.03%.
